The record followed here is PubChem BioAssay (NCATS).

Records with an inconclusive call do not appear. A number with no mark means an inactive call. The source made the active and inactive calls. Calls follow the shape of the dose curve; as a rule, active = well fitted cell-killing curve with a large enough effect; inconclusive = small, poorly fitted or top-dose-only effect; inactive = flat fitted curve, though single readings scatter.
Potency is read from the fitted curve at half-maximal effect.

One assay is described as follows: Cellular viability qHTS for adrenocortical cancer (ACC) cell line SW-13 (AID 1963989). Also: nearly all actives have a fitted effect of over 65% in size.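 As to activity (max response): cells grown in serum-free medium with ITS supplement; % is scaled to controls: 0 for no effect and ±100 for the full control effect.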 The conditions noted are these: SW-13 ACC cells viability, CellTiter-Glo, 48 h; activity (max response): active compounds read low. The gist of the method:
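Luminescent ATP read-out (CellTiter-Glo, 20 min at room temperature) measured metabolically competent SW-13 cells after 48 h compound treatment. Final concentrations spanned up to 46 uM; bortezomib served as positive control.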
In general terms: In qHTS, concentration-response curves come from the screen itself.
In the case of `COc1ccc(S(=O)(=O)N(CCO)c2ccccc2CN(C)C/C=C/c2ccc(Cl)cc2)cc1`, the Potency was 10 µM (active).
In the case of `COc1ccc(-c2c(C)nn3c(NCCN4CCOCC4)cc(C)nc23)cc1OC`, the activity (max response) is 10.9%.
Take `CCN1CCN(Cc2ccc(Nc3ncc(F)c(-c4cc(F)c5nc(C)n(C(C)C)c5c4)n3)nc2)CC1`: the Potency is 15.8 µM (active).
For the compound `CCCCCCCCCCCCCCCCCCOCC(O)CO` (stereo not drawn), the activity (max response) was 15%.
Turning to `CC(C)c1cc(CNc2nc(Nc3cc(C4CC4)[nH]n3)cc(N3CCN(C)CC3)n2)on1`, the Potency was 3.98 µM (active).
With `COc1cc(C(=O)NC2CCCNC2)cc(OC)c1OC` (stereo not drawn), the activity (max response) was 8.49%.
As for `COc1cc(-c2ccc(=O)[nH]n2)ccc1OC(F)F`, the activity (max response) is -6.02%.
Same read-out and setting: in the case of `N=C(N)c1ccc2nc(-c3cc(CC(=O)N[C@@H](CC(=O)O)C(=O)O)cc(-c4cc(S(N)(=O)=O)ccc4O)c3O)[nH]c2c1` it was 10.3%.
`C[C@@H](O)[C@@H]1NC(=O)[C@H](CCCCN)NC(=O)[C@@H](Cc2c[nH]c3ccccc23)NC(=O)[C@H](Cc2ccccc2)NC(=O)[C@@H](NC(=O)[C@H](N)Cc2ccccc2)CSSC[C@@H](C(=O)N[C@H](CO)[C@@H](C)O)NC1=O`: the activity (max response) is -1.31%.
Take `CN1CCC[C@@H]1c1cccnc1`: the activity (max response) was -8.92%.
On the same count and under the same terms, in the case of `COc1cc(N2CCN(C)CC2)ccc1Nc1nccc(-c2cn(C)c3cnccc23)n1` it was -3.47%.
The same measure, in the same setting: in the case of `COc1cc(Cc2cnc(N)nc2N)cc(OC)c1OC` it was -3.43%; in that of `O=C(CCCl)NCCc1ccccc1`, -1.73%; in that of `C[C@@H]1C[C@H]2[C@@H]3C[C@H](F)C4=CC(=O)C(Cl)=C[C@]4(C)[C@@]3(F)[C@@H](O)C[C@]2(C)[C@@]1(O)C(=O)CO`, -6.49%.
The same measure, in the same setting: in the case of `CC(C)COC(=O)c1ccc(N)cc1` it was 4.68%.
For the compound `COc1ccc2c(c1)[C@]1(C[C@H]1c1ccc3c(/C=C/c4ccc(CN5C[C@@H](C)O[C@@H](C)C5)cc4)n[nH]c3c1)C(=O)N2`, the Potency is 14.1 µM (active).
On the same count and under the same terms, in the case of `CCC1CCCCN1C(=O)n1ncc(C(O)(c2ccccc2)c2ccccc2)n1` (stereo not drawn) it was 15.8 µM (active).
Take `O=C(O)CCCC[C@@H]1SC[C@@H]2NC(=O)N[C@@H]21`: the activity (max response) is -0.523%.

A further assay can be described thus: Cellular viability qHTS for adrenocortical cancer (ACC) cell line NCI-H295R (AID 1963990). Also: nearly all actives have a fitted effect of over 60% in size.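 As to activity change, negative = viability loss: 0% = DMSO only wells and -100% = full killing with cytotoxic reference compound.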 Particulars: CellTiter-Glo ATP luminescence, 48 h; series mostly up to 46.1 µM; activity change, negative = viability loss: at the top concentration. The gist of the method: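 IC50 and maximal efficacy derive from four-parameter logistic modelling of titration curves, with reads scaled between DMSO-only wells (0%) and doxorubicin hydrochloride (100% inhibition). Compounds spanned up to 46 uM over 48 h.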
`CCOC(=O)[C@H](CCc1ccccc1)N[C@@H](C)C(=O)N1[C@H](C(=O)O)C[C@@H]2CCC[C@@H]21`: the Potency result was “inactive”.
On the same count and under the same terms, in the case of `Cc1c(O)cccc1C(=O)NC(CSc1ccccc1)C(O)CN1CC2CCCCC2CC1C(=O)NC(C)(C)C` (stereo not drawn) it was 17.8 µM (active); in that of `CC(C)(C)c1ccc(C(=O)CCCN2CCC(OC(c3ccccc3)c3ccccc3)CC2)cc1`, 5.8 µM (active).
The same measure, in the same setting: in the case of `NC12CC3CC(CC(C3)C1)C2` it was “inactive”.
As for `CN1[C@@H]2CCC[C@H]1CC(NC(=O)c1nn(C)c3ccccc13)C2` (stereo partly drawn), the “activity change, negative = viability loss” value was -10.4%.
Take `CC(=O)Nc1ccc(C(=O)Nc2ccccc2N)cc1`: the Potency was 6.31 µM (active).
As for `Cc1ccc(S(=O)(=O)NC(=O)NN2CCCCCC2)cc1`, the “activity change, negative = viability loss” value is -5.01%.
Consider `Cc1cc(O)c(-c2ccc([C@@H](C)CN(C)C)cc2)c2c1[nH]c(=O)c1sccc12`, for which the Potency was 0.251 µM (active).
In the case of `O=C(/C=C/c1ccc(Cl)cc1)N1CCC2(CC1)CN(Cc1ccc(Cl)c(Cl)c1)C(=O)O2`, the “activity change, negative = viability loss” value was -18.7%.
On the same count and under the same terms, in the case of `Cn1c([N+](=O)[O-])cnc1COC(N)=O` it was -17.2%.
The same measure, in the same setting: in the case of `CNCC(O)c1ccc(O)c(O)c1` (stereo not drawn) it was -11%.
Turning to `CC(C)N(CCCNC(=O)Nc1ccc(C(C)(C)C)cc1)C[C@H]1O[C@@H](n2cc(Br)c3c(N)ncnc32)[C@H](O)[C@@H]1O`, the Potency is 25.1 µM (active).
On the same count and under the same terms, in the case of `C[C@H](CN(C)C)Oc1nc(Nc2cc3cccc(Cl)c3cn2)cnc1C#N` it was 2.24 µM (active).
Consider `CCC1Nc2cc(Cl)c(S(N)(=O)=O)cc2S(=O)(=O)N1` (stereo not drawn), for which the “activity change, negative = viability loss” value was -24.7%.
Regarding `Cc1cc2c(C(C)C)c(O)c(O)c(C=O)c2c(O)c1-c1c(C)cc2c(C(C)C)c(O)c(O)c(C=O)c2c1O`, the Potency is 8.2 µM (active).
The same measure, in the same setting: in the case of `COc1ccc(CCN2CCC(Nc3nc4ccccc4n3Cc3ccc(F)cc3)CC2)cc1` it was 14.6 µM (active); in that of `COC1CCC(N2C(=O)CNc3ncc(-c4ccc(C(C)(C)O)nc4)nc32)CC1` (stereo not drawn), 15.8 µM (active).
As for `CC(=O)N1CCC[C@H]1C(=O)N[C@@H](Cc1cnc[nH]1)C(=O)N[C@@H](CO)C(=O)N[C@@H](CS)C(=O)N[C@@H](CC(N)=O)C(N)=O`, the “activity change, negative = viability loss” value is -2.13%.
As to `CN1CCN(c2ccc3nc(-c4c(N)c5c(F)cccc5[nH]c4=O)[nH]c3c2)CC1`, the Potency was 17.8 µM (active).
The same measure, in the same setting: in the case of `OC1(c2ccc(Cl)c(C(F)(F)F)c2)CCN(CCCC(c2ccc(F)cc2)c2ccc(F)cc2)CC1` it was 3.66 µM (active); in that of `CN1CCCN=C1/C=C/c1cccs1`, “inactive”.
Turning to `CCCCCCCCCCCCCCCC[N+](C)(C)CCN(Cc1ccc(OC)cc1)c1ncccn1`, the Potency was 16.4 µM (active).
For the compound `COc1ccc(S(=O)(=O)N(CCO)c2ccccc2CN(C)C/C=C/c2ccc(Cl)cc2)cc1`, the Potency was 12.6 µM (active).
As to `COc1ccc(-c2c(C)nn3c(NCCN4CCOCC4)cc(C)nc23)cc1OC`, the “activity change, negative = viability loss” value is -15.9%.
On to `CCN1CCN(Cc2ccc(Nc3ncc(F)c(-c4cc(F)c5nc(C)n(C(C)C)c5c4)n3)nc2)CC1`, for which the Potency is 4.47 µM (active).
Turning to `CCCCCCCCCCCCCCCCCCOCC(O)CO` (stereo not drawn), the “activity change, negative = viability loss” value is 3.66%.
Turning to `CC(C)c1cc(CNc2nc(Nc3cc(C4CC4)[nH]n3)cc(N3CCN(C)CC3)n2)on1`, the Potency is 1.58 µM (active).
Regarding `COc1cc(C(=O)NC2CCCNC2)cc(OC)c1OC` (stereo not drawn), the “activity change, negative = viability loss” value is -6.03%.
Same read-out and setting: in the case of `COc1cc(-c2ccc(=O)[nH]n2)ccc1OC(F)F` it was -12.2%; in that of `N=C(N)c1ccc2nc(-c3cc(CC(=O)N[C@@H](CC(=O)O)C(=O)O)cc(-c4cc(S(N)(=O)=O)ccc4O)c3O)[nH]c2c1`, 1.5%.
The same measure, in the same setting: in the case of `C[C@@H](O)[C@@H]1NC(=O)[C@H](CCCCN)NC(=O)[C@@H](Cc2c[nH]c3ccccc23)NC(=O)[C@H](Cc2ccccc2)NC(=O)[C@@H](NC(=O)[C@H](N)Cc2ccccc2)CSSC[C@@H](C(=O)N[C@H](CO)[C@@H](C)O)NC1=O` it was 2.25% [at 20 µM]; in that of `CN1CCC[C@@H]1c1cccnc1`, -3.15%.
In the case of `COc1cc(N2CCN(C)CC2)ccc1Nc1nccc(-c2cn(C)c3cnccc23)n1`, the Potency was 25.1 µM (active).
`COc1cc(Cc2cnc(N)nc2N)cc(OC)c1OC`: the “activity change, negative = viability loss” value is -10.7%.
Consider `O=C(CCCl)NCCc1ccccc1`, for which the “activity change, negative = viability loss” value is -7.26%.
On the same count and under the same terms, in the case of `C[C@@H]1C[C@H]2[C@@H]3C[C@H](F)C4=CC(=O)C(Cl)=C[C@]4(C)[C@@]3(F)[C@@H](O)C[C@]2(C)[C@@]1(O)C(=O)CO` it was -17.7%; in that of `CC(C)COC(=O)c1ccc(N)cc1`, -6.37%.
With `COc1ccc2c(c1)[C@]1(C[C@H]1c1ccc3c(/C=C/c4ccc(CN5C[C@@H](C)O[C@@H](C)C5)cc4)n[nH]c3c1)C(=O)N2`, the Potency is 6.31 µM (active).
Same read-out and setting: in the case of `CCC1CCCCN1C(=O)n1ncc(C(O)(c2ccccc2)c2ccccc2)n1` (stereo not drawn) it was 28.2 µM (active).
As for `O=C(O)CCCC[C@@H]1SC[C@@H]2NC(=O)N[C@@H]21`, the “activity change, negative = viability loss” value is -23.2%.
